The results in this text go back to the supplement of paper PMC10811239.

The assay concerns LEGO organoid PT (PTEN-/-; TP53-/-). Description: bioluminescence (viable cell) signal fold change after vs before treatment, normalised to DMSO (ratio); higher = more tumour cell growth / less inhibition. The conditions noted are these: 10 µM; treatment time 6 days. How it is done:
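Luc2-labelled iPSC-derived glioblastoma-like organoids (LEGOs, genotypes PT = PTEN-/-;TP53-/-, PTCC = plus CDKN2A/B-/-, PTN = plus NF1-/-) were treated with 10 uM drug for 6 days (applied every other day) at 37 C. Bioluminescence imaging was done before treatment and 2 days after the last dose. BLI signals were normalised to the DMSO control on the same day and then to the pre-treatment signal (N=3).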
`CCCCS(=O)(=O)N[C@@H](Cc1ccc(OCCCCC2CCNCC2)cc1)C(=O)O` [Tirofiban]: the bioluminescence was determined as 0.741.

For `O=C(CCCN1CCC(O)(c2ccc(Cl)cc2)CC1)c1ccc(F)cc1` [Haloperidol], the bioluminescence worked out at 0.925.

For `CCCC(CCC)C(=O)O` [Valproic Acid], the bioluminescence came out at 1.01.

Consider `CC(C)(Sc1cc(C(C)(C)C)c(O)c(C(C)(C)C)c1)Sc1cc(C(C)(C)C)c(O)c(C(C)(C)C)c1` [Probucol], for which the bioluminescence was 0.49.

For `COc1cc(C(C)=O)ccc1OCCCN1CCC(c2noc3cc(F)ccc23)CC1` [Iloperidone], the bioluminescence amounted to 1.45.

Consider `COc1c(N2CCNC(C)C2)c(F)cc2c(=O)c(C(=O)O)cn(C3CC3)c12` (stereo not given) [Gatifloxacin], for which the bioluminescence was 1.66.

On to `Cc1ccc(C(=O)c2cc(O)c(O)c([N+](=O)[O-])c2)cc1` [Tolcapone], for which the bioluminescence amounted to 1.1.

For `Cc1c(C)c2c(c(C)c1O)CC[C@@](C)(CCC[C@H](C)CCC[C@H](C)CCCC(C)C)O2` [α-Vitamin E], the bioluminescence came out at 1.31.

In the case of `CCC1(C)CC(=O)NC1=O` (stereo not given) [Ethosuximide], the bioluminescence is 0.871.

In the case of `Cl.CN(C)CC\C=C1\c2ccccc2C=Cc2ccccc12` [Cyclobenzaprine hydrochloride], the bioluminescence is 0.825.

As for `N[C@@H](Cc1ccc(O)c(O)c1)C(=O)O` [Levodopa], the bioluminescence was found to be 0.963.

As for `Clc1ccc2c(c1)C(N1CCNCC1)=Nc1ccccc1O2` [Amoxapine], the bioluminescence was 0.902.

`Cc1ccc(Nc2nccc(N(C)c3ccc4c(C)n(C)nc4c3)n2)cc1S(N)(=O)=O.Cl` [Pazopanib HCl]: the bioluminescence was determined as 0.626.

Regarding `COc1cc2c(Nc3ccc(Br)cc3F)ncnc2cc1OCC1CCN(C)CC1` [Vandetanib], the bioluminescence stood at 1.32.

Regarding `CNC(=O)c1cc(Oc2ccc(NC(=O)Nc3ccc(Cl)c(C(F)(F)F)c3)cc2)ccn1` [Sorafenib], the bioluminescence was determined as 0.335.

Take `COC(=O)N[C@H](C(=O)N[C@@H](Cc1ccccc1)[C@@H](O)CN(Cc1ccc(-c2ccccn2)cc1)NC(=O)[C@@H](NC(=O)OC)C(C)(C)C)C(C)(C)C.O=S(=O)(O)O` [Atazanavir sulfate]: the bioluminescence turned out to be 1.05.

Consider `Cl.NCC(=O)CCC(=O)O` [5-Aminolevulinic acid hydrochloride], for which the bioluminescence is 1.09.

As to `CC(C)(S)[C@@H](N)C(=O)O` [d-penicillamin], the bioluminescence stood at 0.964.

`CN(C)C(=N)NC(=N)N.Cl` [Metformin hydrochloride]: the bioluminescence came out at 2.55.

Consider `CCCN[C@H]1CCc2nc(N)sc2C1.Cl.Cl.O` [Pramipexole 2HCl Monohydrate], for which the bioluminescence turned out to be 1.35.

As for `NC(=O)c1cnccn1` [Pyrazinamide], the bioluminescence came to 0.603.

On to `CCc1c(C)[nH]c2c1C(=O)C(CN1CCOCC1)CC2.Cl` (stereo not given) [Molindone hydrochloride], for which the bioluminescence came out at 0.607.

For `C[C@H](Cn1cnc2c(N)ncnc21)OCP(=O)(O)O` [Tenofovir], the bioluminescence is 0.702.

As for `CCCCCCCCCC(=O)OCCN1CCN(CCCN2c3ccccc3Sc3ccc(C(F)(F)F)cc32)CC1` [Fluphenazine decanoate], the bioluminescence is 0.875.

Turning to `CC1(C)S[C@@H]2[C@H](NC(=O)[C@H](N)c3ccc(O)cc3)C(=O)N2[C@H]1C(=O)O.O.O.O` [Amoxicillin trihydrate], the bioluminescence worked out at 1.03.

Regarding `C[C@@H]1O[C@@H]1P(=O)(O)O.NC(CO)(CO)CO` [Fosfomycin Tromethamine], the bioluminescence was 0.757.

Take `COc1cc2c(cc1OC)C(=O)C(CC1CCN(Cc3ccccc3)CC1)C2.Cl` (stereo not given) [Donepezil HCl]: the bioluminescence was 0.543.

Regarding `O=C([O-])CCCc1ccccc1.[Na+]` [Sodium Phenylbutyrate], the bioluminescence is 1.37.

Take `CN1CCN(C2=Nc3cc(Cl)ccc3Nc3ccccc32)CC1` [Clozapine]: the bioluminescence turned out to be 1.13.

Regarding `Cc1cc(C)nc(NS(=O)(=O)c2ccc(N)cc2)n1` [Sulfamethazine], the bioluminescence turned out to be 0.814.

`Cc1ncc([N+](=O)[O-])n1CCO` [Metronidazole]: the bioluminescence turned out to be 0.839.

With `CCCN(CCC)S(=O)(=O)c1ccc(C(=O)O)cc1` [Probenecid], the bioluminescence was determined as 3.62.

For `Nc1nc(NC2CC2)c2ncn([C@H]3C=C[C@@H](CO)C3)c2n1.Nc1nc(NC2CC2)c2ncn([C@H]3C=C[C@@H](CO)C3)c2n1.O=S(=O)(O)O` [Abacavir sulfate], the bioluminescence was 0.703.

Turning to `COc1cc2c(cc1OC)C(=O)C(CC1CCN(Cc3ccccc3)CC1)C2` (stereo not given) [Donepezil], the bioluminescence turned out to be 0.84.

Consider `CCn1c(=O)c2c(nc(/C=C/c3ccc(OC)c(OC)c3)n2C)n(CC)c1=O` [Istradefylline], for which the bioluminescence was 0.737.

Take `N[C@H](C(=O)O)[C@H](O)c1ccc(O)c(O)c1` [Droxidopa]: the bioluminescence worked out at 1.08.

For the compound `Cc1nc2c([nH]1)CCN(C(=O)c1ccc(NC(=O)c3ccccc3-c3ccccc3)cc1)c1ccccc1-2.Cl` [Conivaptan hydrochloride], the bioluminescence came out at 0.674.

Consider `CC1=NN(c2ccccc2)C(=O)C1` [Edaravone], for which the bioluminescence worked out at 0.893.

Take `CSCC[C@@H](N)C(=O)O` [Methionine]: the bioluminescence stood at 1.1.

On to `Cl.CN(C)CC\C=C1\c2ccccc2CCc2ccccc12` [Amitriptyline hydrochloride], for which the bioluminescence stood at 1.32.
